# Bioassay records deposited in PubChem by National Center for Advancing Translational Sciences (NCATS).
# Shown are actives, neighbours in structure and some others; about 6.9% of the full set was active somewhere.
# Giardia killer: Small Molecules that selectively kill Giardia lamblia: qHTS. Giardia lamblia trophozoite viability. activity change, % at 7.66 µM, hits read low. actives 0.15% (n = 340,000); in the data active = activity change below about -80%; inconclusive = between about -30% and that limit;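 note: parasites exposed to compound for two days anaerobically before the ATP read; % is set by controls: 0 for no effect and ±100 for the full control effect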
#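 ATP-content bioluminescence gauges trophozoite survival. Cells (100/well) receive compound and incubate anaerobically for 48 hrs at 37 deg C; detection reagent follows for 15-30 min at room temperature.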
# MCF10A rerep: A quantitative high throughput screen for small molecules that induce DNA re-replication in MCF 10a normal breast cells; MCF 10A DNA re-replication, Hoechst nuclear intensity, 48 h; Potency, µM (top dose mostly 46.1 µM), for the others: at the highest dose activity, positive = re-replication, usual class: activators; actives 2.9% (n = 350,000); AID 624296, 2012; note: potency is the fitted concentration of half-maximal effect; % of control where 0% means no effect; nearly all actives have a fitted effect of over 50% in size
# Vif-A3F inh: qHTS for Inhibitors of Vif-A3F Interactions: qHTS; HeLa A3F-eYFP + Vif (tagged APOBEC3F with the HIV-1 protein that degrades it), YFP fluorescence increase; Potency, µM (titrated, usually from 46.1 µM), inactives show top-dose activity, negative = active; actives 0.2% (n = 390,000); note: potency is the fitted concentration of half-maximal effect; % of control where 0% means no effect; nearly all actives have a fitted effect of over 65% in size
#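 Fluorescence increase (Ex 488/Em 500-530) after overnight compound treatment at 37 deg C flags inhibition of Vif-driven A3F-eYFP loss in stable HeLa A3F-eYFP/Vif cells seeded overnight beforehand.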
# Vif-APOBEC3G blk: qHTS for Inhibitors of Vif-A3G Interactions: qHTS; DNA dC->dU-editing enzyme APOBEC-3G (Homo sapiens), Q9HC16; HeLa A3G-eYFP + Vif (tagged APOBEC3G with the HIV-1 protein that degrades it), YFP fluorescence, overnight; Potency, µM (series often up to 46.1 µM), without a hit: top-dose activity, negative = active, actives largely listed as inhibitors; actives 0.076% (n = 410,000); note: potency is the fitted concentration of half-maximal effect; % is set by controls: 0 for no effect and ±100 for the full control effect; nearly all actives have a fitted effect of over 60% in size
# Target sequence (Q9HC16 whole entry, looked up): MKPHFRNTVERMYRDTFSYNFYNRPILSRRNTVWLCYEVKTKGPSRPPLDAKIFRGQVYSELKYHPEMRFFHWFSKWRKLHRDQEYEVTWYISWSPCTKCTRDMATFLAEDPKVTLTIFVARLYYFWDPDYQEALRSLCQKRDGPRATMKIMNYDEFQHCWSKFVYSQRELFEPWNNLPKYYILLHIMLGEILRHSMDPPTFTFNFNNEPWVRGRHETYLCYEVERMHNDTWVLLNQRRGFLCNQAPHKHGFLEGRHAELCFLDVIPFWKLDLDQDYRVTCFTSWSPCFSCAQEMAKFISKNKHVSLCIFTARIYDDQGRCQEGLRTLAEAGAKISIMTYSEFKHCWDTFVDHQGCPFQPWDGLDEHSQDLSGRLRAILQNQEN
#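 Read-out is eYFP fluorescence (Ex 488/Em 500-530) from Vif-expressing HeLa A3G-eYFP cells; more signal means A3G escaped Vif-mediated degradation. Cells plated overnight, compound pinned in, incubated overnight at 37 deg C.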
# IL1B secr inh: qHTS for Inhibitors of Inflammasome Signaling: IL-1-beta AlphaLISA Primary Screen. THP-1 LPS/ATP IL-1B secretion, AlphaLISA, 16 h; active compounds read low. activity change, % at 57.5 µM. actives 4.7% (n = 360,000); in the data active = activity change below about -50%; inconclusive = mostly about -30% to -49%; note: % is set by controls: 0 for no effect and ±100 for the full control effect
#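 Secreted IL-1B measured by AlphaLISA bead assay after 16 h compound exposure of THP-1 cells; compounds (final up to 57.5 uM) added 1 h before LPS (250 ng/mL) and ATP (1.25 mM) stimulation; lower signal means less secretion.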
# SW480 rereplic: A quantitative high throughput screen for small molecules that induce DNA re-replication in SW480 colon adenocarcinoma cells; AID 624297, 2012; actives 1.8% (n = 340,000); Potency, µM (top dose mostly 46.1 µM), inactives show at the top dose re-replication activation, hits mostly activators; SW480 DNA re-replication, Hoechst DNA content imaging, 48 h; note: potency is the fitted concentration of half-maximal effect; % of control where 0% means no effect; nearly all actives have a fitted effect of over 55% in size
#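 Hoechst fluorescence of nuclei (405 nm excitation, 500-530 nm emission) measured by plate-scanning imager after 48 hr compound exposure at 37 C; re-replication scored as increased number of nuclei with elevated intensity.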
# * marks the source's active call; other numbers are inactive results; ? = inconclusive; nt = no result given; [ ] = dose if it differs, or a comment. Unless noted, calls come from the whole dose curve; as a rule, active = well fitted curve in the direction sought with a large enough effect; inconclusive = small, poorly fitted or top-dose-only effect, or another doubt; inactive = no such curve, though single readings can be large; an effect the other way counts as inactive or inconclusive.
SMILES,Giardia killer,MCF10A rerep,Vif-A3F inh,Vif-APOBEC3G blk,IL1B secr inh,SW480 rereplic
CCOC(=O)c1c(CSc2ccccc2)n(C)c2cc(Br)c(OC)c(O)c12,1.6,2.7%,2.0%,1.2%,-27.2,-20.5%
CCOC(=O)c1ccccc1NC(=O)C1CC(=O)N(C(C)(C)C)C1 (stereo not given),5.0,1.03µM*,5.5%,5.3%,-0.8,-34.9%
Clc1ccc(CNc2ccc(N3CCN(Cc4ccccc4)CC3)cc2)cc1,-2.7,?,-8.7%,-0.2%,-58.3*,4.1%
O=C1OCC2=C1C(c1cccc(Cl)c1)CC(=O)N2c1ccc(C(F)(F)F)cc1 (stereo not given),nt,nt,-3.2%,-4.9%,nt,nt
Cc1nn(-c2cccc(Cl)c2)c2nc(-c3ccncc3)cc(C(=O)N3CCOCC3)c12,-14.9,?,-7.5%,-6.9%,-72.3*,?
Cc1cccc(OCC(=O)Nc2ccc3c(c2)nc(CCN2CCC(C)CC2)n3C)c1,-11.2,-0.1%,-5.2%,-1.0%,-64.4*,2.6%
CN(CCOc1ccc(Cl)cc1)C(=O)C1CCN(C(=O)c2ccc(Cl)cc2)CC1,-10.1,2.6%,0.7%,0.9%,-60.6*,-8.4%
C=CCn1c(NC(=O)c2ccc(Br)o2)c(S(=O)(=O)c2ccccc2)c2nc3ccccc3nc21,-7.2,11.6µM*,-8.4%,-1.8%,38.3,17.0%
CCOP(=O)(OCC)c1nc(-c2cccc3ccccc23)oc1NCc1ccc(OC)cc1,16.8,?,13.7%,-2.3%,-75.0*,18.4µM*
CC(=O)c1cnc2nc(SCc3ccc(Cl)cc3)nn2c1C,-14.2,?,-2.1%,-2.1%,-16.0,-12.6%[9.22 µM]
CCOC(=O)c1cc(-c2ccccc2)sc1NC(=O)C(C)OC(=O)c1cccnc1OCC (stereo not given),-1.0,?,-2.7%,-1.0%,-26.4,2.91µM*
COc1cc(NC(=O)c2ccccc2Cl)c2ncccc2c1,5.7,4.61µM*,1.6%,-23.5%,0.0,?
COc1ccccc1/C=N/NC(=O)c1nnn(-c2nonc2N)c1-c1cccs1,?,-0.7%,7.9%,2.2%,13.7,23.1µM*
Cc1ccc(Nc2ccc([N+](=O)[O-])nc2[N+](=O)[O-])cc1,-95.7*,1.7%,-1.5%,-7.2%,-0.9,-0.7%
C/C=C1\COC(C(=O)NCCN2CCOCC2)(C(F)(F)F)C=C1C=C(C)C (stereo not given),17.0,nt,nt,0.2%,nt,nt
COc1cc(OC)cc(-c2sc3ccc(OC)cc3c2-c2ccc(O)cc2)c1,-4.3,32.0%,1.9%,-7.8%,-8.5,-2.4%
COc1ccc(-c2cc(C(F)(F)F)nc(S(=O)(=O)CCCC(=O)Nc3cccc(O)c3)n2)cc1OC,-4.7,6.51µM*,1.5%,?,-145.7*,?
COc1cc(OC)cc(C(=O)NCC(=O)Nc2ccc(C)c(Cl)c2)c1,-1.0,16.1%,-16.2%,-4.8%,-7.3,-1.2%
Cc1ccc(C(=O)/C=C/c2ccc3c(c2)OCCO3)c(O)c1,15.9,?,-0.4%,-11.2%,-93.3*,-2.5%
Cc1cc(C[n+]2cc(Br)ccc2N)c2ncccc2c1,7.7,8.2%,7.6%,2.3%,-62.4*,8.4%
CCCc1noc(-c2ccc(NCc3ccc(C)cc3)c([N+](=O)[O-])c2)n1,nt,nt,0.7%,6.8%,nt,nt
COc1ccc(CNCCC(c2ccc(OC(C)C)cc2)c2ccccc2OC)cc1 (stereo not given),11.1,?,-11.0%,-7.6%,-97.0*,?
COc1ccc2[nH]c3c(c2c1)CCN1C(=O)C(CC(=O)NCCCN(C)C)C[C@H](C(=O)N(C(C)C)C(C)C)[C@@]31C (stereo not given in full),12.6,-7.8%,-5.0%,0.8%,-1.4,-43.2%
COC(CN(C(=O)CCl)C(C(=O)NC1CCCCC1)c1ccc(Cl)cc1)OC (stereo not given),15.0,12.4%,2.8%,-6.7%,?,8.7%
Cc1ccc(NC(=O)COc2ccccc2)cc1Cl,14.0,?,0.3%,0.2%,-50.8*,0.4%
C=C1OC(CO)(n2cnc3c(N)ncnc32)C(O)C1O (stereo not given),4.4,nt,nt,-2.6%,nt,nt
O=S(=O)(c1ccccc1F)N1CCN(c2nc(-c3cccs3)nc3ccccc23)CC1,-7.3,nt,nt,2.4%,nt,nt
